Reference: ChEMBL document CHEMBL3988442, “University of Dundee, Small-Polar-MMV Screening Library” (2021)
The campaign covered roughly 48,000 compounds. About 13,000 (27%) showed an effect of 50% or more. The list shows a part of the results.

Each compound was assayed on Wolbachia pipientis (assay: Anti-Wolbachia Cell-Based Screen). Conditions: 5 µM.
Type: functional
Set-up: scale not given: in the data most compounds retested in dose-response had high values

Structure (SMILES) | Percent Effect [%]
Cc1ccc(C2CCCN(S(C)(=O)=O)C2)nc1 (stereo not given) | 144.7
CCc1c(C)nc2n(c1=O)CC(C(=O)Nc1ncccc1C)CS2 (stereo not given) | 124.5
CCN(CC)c1ccc(NS(=O)(=O)c2cnn(C(C)C)c2)cn1 | -6.938
O=C(O)C(F)(F)F.c1ncn(Cc2cn3c(n2)CN(CC2CCCCC2)CC3)n1 | -9.983
CCc1nc(C)c(C(=O)N(C)Cc2cnn(-c3cccc(OC)c3)c2)s1 | -4.854
Cc1cc2c(cc1C(=O)N1CC[C@H](CO)[C@@H](O)C1)OCCO2 | -2.803
CC(NC(=O)N1CCC2(C1)OCCO2)c1ccc(F)cc1Cl (stereo not given) | -14.1
CC(C)c1nc(CNC(C(=O)N2CCOCC2)C(C)C)no1 (stereo not given) | -8.871
Cn1ncc2c(N3CCN(CCC(N)=O)CC3)nc(C3CCCC3)nc21 | 3.18
NC(=O)C1CN(C(=O)Nc2ccccc2OCC(F)(F)F)CCO1 (stereo not given) | 120.3
c1ccc(CN2CCC(NCCSc3ncn[nH]3)C2)cc1 (stereo not given) | 12.73
CCn1nc(C)cc1C(=O)N1C[C@@H](CN(C)C)[C@@H](CO)C1 | 107.3
CCNC(=O)C(C)NC(=O)Nc1ccccc1SCC (stereo not given) | -19.41
Cn1c(=O)ccn(CC(=O)Nc2cnccc2O)c1=O | -3.574
Cn1ccc(CS(=O)(=O)Cc2ccccc2)cc1=O | -1.625
CC(=O)N1CCC(C(=O)NC(C)c2cccc(OC(F)F)c2)CC1 (stereo not given) | 11.71
N#CCSCCCN1CCN(C(=O)C2CCCC2)CC1 | -2.265
CC(C)n1nc2c(cc1=O)CN(CC1CCCCO1)CC2 (stereo not given) | 3.458
Cc1ncsc1CCN(C)C(=O)CN1C(=O)OC[C@@H]1c1ccccc1 | -3.352
CCCC(=O)NC(C)c1nnc2n1CCC2 (stereo not given) | 66.57
c1cnn(CC2CCCN2Cc2nc(C3CC3)no2)c1 (stereo not given) | 112.2
Cc1cc(Br)c(O)c(-c2nc(N3CCOCC3)sc2C)c1 | 133.3

Structure (SMILES) | Percent Effect [%]
CCCc1ccc(C(=O)N2CCc3c(nc(C)nc3N(C)C)C2)cc1 | 96.2
CNc1cc2c(nn1)CCN(C(=O)c1coc(Br)c1)C2 | 117.2
CCc1ccc(CN2CC[C@H]3C[C@H](c4nnc(C)[nH]4)O[C@@H]3C2)o1.O=C(O)C(F)(F)F | -6.047
COCCN1CCC2(CC1)CC(CC(N)=O)c1ccc(F)cc12 (stereo not given) | 8.076
Cc1nnc2ccc(NCC3(N4CCCCC4)CCOCC3)nn12 | -7.148
CCSCc1nc(O)c2nnn(C3CCN(Cc4ccco4)CC3)c2n1 | 93.96
CCN1C[C@@H]2CN(C(=O)c3ccsc3)C[C@@H]2C1=O | -7.34
Cc1nc(C)n(CC2CCCN2Cc2ncc(-c3ccccc3)o2)n1 (stereo not given) | 119.8
CN(c1cccnc1N1CCCC1)S(=O)(=O)c1cccnc1 | -4.578
CS(=O)(=O)c1ccc(CN2CCCCC2c2ccc(F)cc2)cc1 (stereo not given) | 14.88
Cc1noc(C)c1CN1Cc2ccnn2CC(C(=O)NCC2CC2)C1.O=C(O)C(F)(F)F.O=C(O)C(F)(F)F (stereo not given) | -16.43
O=C(O)C(F)(F)F.O=C1[C@@H]2CCN(Cc3ccoc3)C[C@@H]2OCCN1Cc1cccc(F)c1 | 7.665
CS(=O)(=O)N[C@@H]1CN(Cc2ccccc2)C[C@H]1O | 118.1
O=C(Cc1cccc(O)c1)NCCNc1nccc(C(F)(F)F)n1 | -3.193
CCc1ncc2c(n1)CN(C(=O)COC)C2 | 5.323
CCN(C)C1COC2(CCN(C(=O)c3ccc4[nH]ccc4c3)CC2)C1 (stereo not given) | -14.16
CCc1ccccc1-n1cc(O)c(C(=O)N2CCCCC2)n1 | -6.715
Cc1cc(CNC(=O)NC(C)c2ccc(N3CCOCC3)cc2)no1 (stereo not given) | 1.457
CN(Cc1cccnc1)C1CC2(CCN(C(=O)c3cnccn3)CC2)C1 | -5.762
CS(=O)(=O)NCCC(=O)Nc1ccccc1N1CCc2ccccc21 | 4.986
Cn1cc(C2CCCN2C(=O)CCCOc2ccc(F)cc2F)cn1 (stereo not given) | 6.494
Cc1ccc(F)cc1S(=O)(=O)Nc1ccc2c(C(=O)O)c[nH]c2c1 | 88.84

Structure (SMILES) | Percent Effect [%]
CCCS(=O)(=O)N1CCOC2(CCCN(c3ncc(F)cn3)C2)C1 (stereo not given) | -2.367
Cc1noc(C)c1CN(C)C(=O)c1nc(N2CCCC2)ncc1Cl | -6.035
Cc1nc(CN2CCC3(CC2)CCN(C(=O)c2cscn2)C3)cs1.O=C(O)C(F)(F)F | -22.9
CC(C)(C)C(=O)NCCCc1nc2ccccc2[nH]1 | 0.1098
CCC(CC)(CN)NC(C)c1ccccc1 (stereo not given) | 4.415
COc1ccccc1C(=O)N1CCCC1c1ncc2c(n1)CCNC2.Cl (stereo not given) | 126.5
Cc1ccoc1-c1nnc(CNCCn2cccn2)o1 | -4.902
NC(=O)CC1CCCCN1C(=O)c1ccc2cc[nH]c2c1 (stereo not given) | -8.838
CCS(=O)(=O)N1C[C@H](c2nc(C)no2)C[C@H]2OCC[C@H]21 | 131.3
CCc1nnc(CNC2CCN(c3ncnc4c(C)csc34)CC2)s1 | 6.605
Cc1cccc(CN2CCCC3(CCN(CC4CCCO4)CC3)C2)n1.O=C(O)C(F)(F)F.O=C(O)C(F)(F)F (stereo not given) | 92.13
COc1cc2nc(C)sc2cc1NC(=O)C(C)NC(N)=O (stereo not given) | -2.888
CC(C)c1nc(C2CCCN(C(=O)c3nccn4ccnc34)C2)no1 (stereo not given) | 101.8
Cc1cc(CN(C)C2CCCN(Cc3noc(C)n3)C2)on1 (stereo not given) | 4.561
CC1CCN(C(=O)CSCc2noc(C(C)C)n2)CC1 | -0.6667
CCN1CCOC(CNCc2cnc(C(C)(C)C)s2)C1 (stereo not given) | 96.59
CSCc1noc(CN2CCC3(CC2)CC(=O)N(CC=C(C)C)C3)n1 | 10.72
Cc1nc(CCNC(=O)CC2CCN(C(C)C)CC2)sc1Cl | -9.554
COc1cccc(OC2CN(C(=O)C3CCCN(C(=O)N(C)C)C3)C2)c1 (stereo not given) | -3.604
COC(=O)C(NC(=O)C1CC1)c1cc(F)ccc1F (stereo not given) | 87.91
CCc1nc(C(=O)N2CCN(C)CC2C)nn1-c1ccccc1Cl (stereo not given) | 4.953
Cc1occc1C(=O)NCC(=O)NCCOc1cccc(Cl)c1 | 23.6

Structure (SMILES) | Percent Effect [%]
COCC(=O)N1CC[C@@H](O)[C@@H]1Cc1ccccc1 | -9.68
CC(Cn1cccn1)NC(=O)NCCCN1CCCCCC1=O (stereo not given) | -6.235
O=C(C1CC=CC1)N1CC[C@H]2[C@@H]1CCC(=O)N2c1ccccc1 | -0.4954
Cc1ccc(Oc2ncccc2CNC2CCOCC2)cn1 | -4.901
O=C1CCCc2nccc(-c3ccccc3)c21 | -3.137
Cc1cccc(OCCCNC(=O)NC(C)c2nncn2C)c1 (stereo not given) | 6.947
Cc1cccnc1NC(=O)C1CCN(C(C)C(=O)NC(C)(C)C)CC1 (stereo not given) | -8.313
COCCN1CCc2c(CNC(=O)c3nccn3C)cncc2C1.Cl.Cl.Cl | -25.03
Cn1nnnc1SCc1cc2c(cc1Cl)OCO2 | 119.1
CCC1CN(C(=O)c2ccccc2N(C)C)CCN1C(C)C (stereo not given) | -1.815
COc1cc(F)ccc1C(C(=O)O)N(C)CCN1CCCC1 (stereo not given) | -2.761
Cn1c(SCC(N)=O)nnc1-c1csc2c1CCCC2 | 119.7
O=c1c(-c2ccnc(N3CCCC[C@@H]3CO)n2)cnc2sccn12 | 125.6
COCCN1CCC(NC(=O)Cn2cc(C)c3ccccc32)CC1 | -24.59
CC(C)n1cnnc1CN(C)Cc1ccc(CN(C)S(C)(=O)=O)o1 | -6.062
Cc1ccc(-n2ncc(C(=O)N(C)C3CCN(C)CC3)c2N)cc1C | 137.5
COC(=O)N1CCCC(NC(=O)NCc2cccc(C)n2)C1 (stereo not given) | -5.43
O=C(O)C(F)(F)F.O=C(c1cnccn1)N1CCOC2(CCN(Cc3ccsc3)CC2)C1 | -59.08
CNC(=O)[C@@H]1C[C@@H](n2cc(-c3ccc(Cl)cc3)nn2)CN1 | 111.1
NC(=O)CCC1CCCN(c2ncnc3c2Cc2ccccc2OC3)C1 (stereo not given) | -12.56
CCCNC(=O)NC(=O)CNC(C)(C)c1ccc2c(c1)OCCO2 | 109.8
COc1ccc(CN2CCn3cc(CNC(=O)CC4CC4)nc3C2)cc1.O=C(O)C(F)(F)F | -3.28

Structure (SMILES) | Percent Effect [%]
COc1ccccc1CNc1cnn(CC(F)F)c1 | 103.3
CC(C)OCCN(Cc1cccc(O)c1)C1CCC(O)CC1 (stereo not given) | -9.741
Cc1nc(C)n(C2CCCN(C(=O)Cc3n[nH]c4ccccc34)C2)n1 (stereo not given) | -3.08
CS(=O)(=O)N1CCC2(CC1)CC(OCC1CCOCC1)CO2 (stereo not given) | -4.18
Cn1cccc(NC(=O)N2CCC(Cc3ccccc3)C2)c1=O (stereo not given) | 25.6
Cc1nn2cccnc2c1C(=O)N1CCCC(n2ccnc2)C1 (stereo not given) | 4.541
CCN(CC)C(CNCc1ccc(OC)c(F)c1)c1ccco1 (stereo not given) | 3.453
COC(=O)c1cnc(C(=O)N(c2ccc(OC)c(F)c2)C(C)C)cn1 | -7.917
Cc1cc(C)n(CC2CCCN2C(=O)c2cc[nH]n2)n1 (stereo not given) | 9.629
Cc1cccc(CN2CCn3cc(CNC(=O)CC4CC4)nc3C2)n1 | 3.137
COc1c(C(=O)NCC(C)Sc2ccccc2)c(C)nn1C (stereo not given) | -11.73
COC(=O)c1cccc(CN(C)Cc2ncnn2C)c1C#N | -234
O=c1ccc(-c2cccs2)nn1CN1CCN(Cc2ccccc2)CC1 | 10.59
COc1ccccc1C(N)CC(C)C (stereo not given) | -3.152
CN1CCC(c2[nH]ncc2S(C)(=O)=O)CC1 | 125.9
COCC1CC2(CCN(Cc3nccn3C)CC2)CN1c1ncccn1.O=C(O)C(F)(F)F (stereo not given) | -8.738
CC(C)(NCc1ccc(C#N)cc1)c1ccc2c(c1)OCO2 | 0.339
COCCc1noc(CN2CCCC2Cn2nc(C)nc2C)n1 (stereo not given) | 103.9
CCc1ccccc1OCCN(C)C(=O)CCN1CCCCO1 | -13.9
COc1cccc(-c2nc(CNCCc3cccnc3)cs2)c1 | 20
O=C(CN(Cc1cccs1)C1CCS(=O)(=O)C1)NCCc1cccs1 (stereo not given) | 4.084
CCCc1nc(C)cc(N2CCC3(CCC(=O)N(CC4CC4)C3)CC2)n1 | 5.96
